Experimental data as given in PubChem BioAssay (NCI).
Compounds without any hit were thinned out: in the full panel of roughly 79,000, 15% have a hit. The source made the active and inactive calls. Rule as the data show it: active = growth inhibition above about 70%; inactive = the rest.

assay: NCI Yeast Anticancer Drug Screen. Data for the rad50 strain (AID 155);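 also: 0% = growth of vehicle-only cultures of the same strain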; details: S. cerevisiae rad50 strain growth inhibition; at 5.0 µM (retest, dose inferred, filed as 0.5); stronger effect = higher value
Procedure, shortened: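 Vehicle-treated cultures provide the reference for the growth inhibition reported for compound-exposed, repair-deficient yeast.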

Compound | growth inhibition
CC(=O)NNc1nc(C)c(C(=O)NNC(=O)C(=O)Nc2c(C)cccc2C(C)C)s1 | 3% (inactive)
COc1cc(C2CC(=O)c3ccccc3O2)ccc1O (configuration not stated) | 0% (inactive)
CCC1CCC2C3CC=C4CC(OC(C)=O)C(N)CC4(C)C3CCC12C (configuration not stated) | 6% (inactive)
COc1ccccc1C1c2cc3c(cc2OC(N2CCOCC2)C1C)OCO3 (configuration not stated) | 15% (inactive)
O=C1C=C/C(=C(/c2ccc(O)c(O)c2)c2ccccc2S(=O)(=O)O)C=C1O | 1% (inactive)
N#CSC#Cc1ccc(C#CSC#N)cc1 | 100% (active)
Cc1c2ccccc2c(CCl)c2ccc3ccccc3c12 | 99% (active)
Oc1ccc(C(=C(Br)c2ccccc2)c2ccc(O)cc2)cc1 | 98% (active)
Clc1ccc(/C=N/Nc2c3ccccc3nc3ccccc23)c(Cl)c1 | -6% (inactive)
CCCC#CCCOC(=O)c1cc([N+](=O)[O-])cc([N+](=O)[O-])c1 | 3% (inactive)
CCOc1ccc2c(c1)n([O-])c1ccccc1[n+]2=O | 88% (active)
COc1ccc(/C(Cl)=C(\c2ccc(OCCN(C)C)cc2)c2ccc(OC(=O)C(C)(C)C)cc2)cc1 | 23% (inactive)
CCCCCCCCCCCCCCCCSC(=NC)NC | 89% (active)
N#Cc1ccc(Oc2nc3ccccc3nc2-c2ccccc2)cc1 | 0% (inactive)
Cc1ccc2c(c1)nc1n2C(N)=Nc2ccccc2S1 | 14% (inactive)
COc1cc(NCc2ccc3nc(-c4ccccc4)c(N)nc3c2)cc(OC)c1OC | 7% (inactive)
O=C(OCCC1CCCCC1)c1cc([N+](=O)[O-])cc([N+](=O)[O-])c1 | 4% (inactive)
